# Hits are enriched below; roughly 20% of the tested compounds scored in any of these assays.
# Pf growth 96h: P. falciparum growth inhibition at 96 hours; P. falciparum luciferase reporter growth, 96 h; Potency, µM (series often up to 28.7 µM), for inactives: at the highest dose activity change, negative = inhibition, hits mostly inhibitors; actives 6.9% (n = 320,000); AID 504834; further: potency means the concentration at half of the fitted maximal effect; on the % scale 0 is the no-effect control and ±100 the full control effect
#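 Plates of compound plus infected erythrocytes (2% hematocrit, 0.05% parasitemia final) incubate 96 hours, 37 C, 5% CO2. Detection reagent added; reduced luminescence from the parasites' luciferase reporter flags inhibition.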
# Shiga inhibitor: Shiga toxin inhibition | inhibition, % at 38.7 µM | AID 2315 | Vero cells, Shiga toxin protein synthesis inhibition reporter | actives 9.2% (n = 290,000); in the data active means inhibition mostly above about 28%, no sharp cut-off; inactive means mostly below about 43%; further: 0% is about no effect
# Pf growth 48h: inhibits P. falciparum growth in the first generation, 48 h. P. falciparum luciferase growth in erythrocytes, 48 h. Potency, µM (top dose mostly 28.7 µM), for inactives: top-dose activity change, negative = inhibition, most hits filed as inhibitors. actives 5.9% (n = 310,000). AID 504832; further: potency means the concentration at half of the fitted maximal effect; on the % scale 0 is the no-effect control and ±100 the full control effect
#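 Read-out is firefly luciferase luminescence from an integrated reporter in P. falciparum, so falling signal marks reduced parasite growth. Infected erythrocytes were at 2% hematocrit and 0.1% parasitemia (final) in Albumax-supplemented RPMI 1640.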
# HCMV inh: human cytomegalovirus inhibition. HFF cells, HCMV-luciferase reporter, 72 h; active compounds read low. activity change, negative = inhibition, % at 57.5 µM. actives 4.5% (n = 410,000); in the data active means activity change below about -60%; inconclusive means no clear call, values can overlap the other calls; inactive means above about -39%; further: on the % scale 0 is the no-effect control and ±100 the full control effect
#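 Luciferase read-out from HCMV-luciferase-infected HFFs (MOI 1 PFU/cell) 72 h post infection at 37C; compounds added after 16 h cell attachment; activity normalized between buffer-only basal and Salinomycin (10uM) inhibitor controls.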
# CHX counter: affects cycloheximide protein synthesis inhibition readout, counter-screen; actives 12% (n = 300,000); AID 2314; max response, %; cell reporter, cycloheximide protein synthesis inhibition counterscreen; in the data active means max response mostly above about 13%, no sharp cut-off; inactive means mostly below about 14%; further: read at 38.3 µM for the half of the compounds with a filed dose; 0% is about no effect
# Numbers without * were called inactive; i = inactive; ? = inconclusive; · = not tested or not shown; [ ] = dose if it differs, or a comment. Unless noted, the call rests on the fitted dose curve; in most records, active means well fitted inhibition curve with a large enough effect; inconclusive means small, poorly fitted or top-dose-only effect, or another doubt; inactive means no such curve, though single readings can be large or run the other way.
SMILES,Pf growth 96h,Shiga inhibitor,Pf growth 48h,HCMV inh,CHX counter
O=C(COc1ccccc1)N1CCN(C(=O)Cc2ccccc2)CC1,-22%,-19,·,3,-1
CCc1ccc(C(=O)CSc2ncn[nH]2)cc1,?,76*,87%,-4,30*
O=C(O)c1ccc(Nc2ccc(F)c(F)c2)c([N+](=O)[O-])c1,39%,3,-2%,12,2
Cc1occc1C(=O)Nc1cccnc1,19%,8,18%,5,0
Cc1ccccc1CC1CCN(CCCNC(=O)Nc2ccccc2)CC1,9%,-5,7%,-3,1
CCOc1cc2c3c(c1)C(C)CC(C)(C)N3C(=O)C2=O (stereo not given),0.83µM*,-19,?,-36,-1
CCCNC(=O)C1CC(c2cccc(F)c2)=NO1 (stereo not given),78%,4,58%,-10,1
COc1ccc2[nH]c(-c3ccc(C)cc3)cc(=O)c2c1,-62%,47,35%,·,32*
COc1cc(N2CCCC2)c(OC)cc1/C=C(/C#N)c1ccc(Br)cc1,?,-9,·,-15,-5
Cc1ccc(-n2nc3c(=O)n(CC(=O)Nc4ccccc4F)nc(C)c3c2C)c(C)c1,·,·,·,-6,·
CC(/C=C/c1cccc([N+](=O)[O-])c1)=N\NC(=O)c1ccncc1,?,14,?,-12,-1
CCC(C(=O)Nc1ccc(C)c(Cl)c1)n1c(=O)c(-c2ccccc2NC(C)=O)nc2ccccc21 (stereo not given),·,·,·,-97*,·
COc1ccc(C2=NOC(CN3C(=O)c4ccccc4S3(=O)=O)C2)cc1 (stereo not given),-8%,125*,117%,-23,64*
O=c1c2c(ncn2C2CCCC2)n(Cc2ccccc2)c(=O)n1CCOc1ccc(Br)cc1,13µM*,-5,13µM*,-3,1
COc1ccc(CCN2C(=O)CSC2=S)cc1OC,?,-6,-8%,-101*,-3
COc1ccc(Cn2c(CCC(=O)Nc3ccc(CC#N)cc3)nc3cccnc32)cc1,3.7µM*,-17,?,14,-5
CC(C)n1c(=N)c(C(=O)NCc2cccnc2)cc2c(=O)n3ccccc3nc21,·,·,·,1,·
Cc1ccc(-n2c(C)nn(CC3CC3)c2=O)cc1,?,-8,22%,9,1
Nc1nc(-c2ccc(Cl)cc2)nc(-c2ccc(Cl)cc2)n1,51%,24,32%,-23,-1
O=C(Nc1cccnc1Cl)c1noc2c1CCc1ccccc1-2,4%,92*,396%,66,34*
COc1cccc(C(=O)N2c3cc(C)ccc3C(C)(c3ccccc3)CC2(C)C)c1 (stereo not given),·,·,·,-16,·
COc1ccc(C(=O)c2oc3ccccc3c2NC(=O)c2cccc(OC)c2)cc1,·,·,·,-4,·
O=C(/C=C/c1ccc(F)cc1)N1CCN(c2ncccn2)CC1,-15%,71*,-6%,-28,24*
CCN(CC)CCCNc1nc2ccccc2c2nc(-c3ccncc3)nn12,4.1µM*,-6,6.6µM*,?,-3
O=C(NCCNC(=O)c1ccc(Cl)cc1Cl)c1ccc(Cl)cc1Cl,·,·,·,2,·
SMILES,Pf growth 96h,Shiga inhibitor,Pf growth 48h,HCMV inh,CHX counter
COc1ccc(CCNC(=O)CSc2nnc(-c3ccccc3)o2)cc1OC,-21%,-7,-6%,26,-1
COc1ccc2c(C)c(CCC(=O)NCCc3ccc(OC)c(OC)c3)c(=O)oc2c1,·,·,·,6,·
O=C(OCc1ccccc1)/C(=C(\O)c1ccccc1Br)c1ccc(-c2ccccc2)cn1,1%,·,?,10,·
O=C(O)CSCC(=O)N1CCc2c([nH]c3ccccc23)C1C(F)(F)F (stereo not given),6%,-8,16%[0.00184 µM],-21,-5
CCCCCCSc1ccc(-c2nc3ccc(C)cn3c2NC2CCCCC2)cc1,13µM*,·,9.3µM*,17,·
CCCCN(C(=O)C1CC1)C1CCS(=O)(=O)C1 (stereo not given),59%,·,31%,-13,·
OC(CCCN1CCC(O)(c2ccc(Cl)cc2)CC1)c1ccc(F)cc1 (stereo not given),?,-15,?,10,-3
COC(=O)c1[nH]c2ccccc2c1NC(=O)c1ccccc1[N+](=O)[O-],33%,-4,12%,18,-1
O=C(NNC(=O)c1ccco1)c1ccco1,·,·,·,53,·
CCOC(=O)c1cccc(NC(=O)CSc2nnc(-c3ccoc3C)n2CC)c1,13µM*,-20,-9%,-38,16
CCOc1ccc(NC(=O)CN(C)C(=O)c2cc(C)nc3ccccc23)cc1OCC,?,·,15µM*,-1,·
COc1cc(CN(C)CC2CCCN(CCc3ccc(F)cc3)C2)c(Cl)cc1O (stereo not given),?,2,12µM*,17,-3
COc1ccc(C(=O)NNC(=O)C2(C)CC2(Br)Br)cc1 (stereo not given),4%,35*,30%,-26,26*
CC(C)c1ccc(NC(=S)N2CCN(S(=O)(=O)c3ccccc3)CC2)cc1,?,-18,?,-14,10
Cc1ccc(-c2nc(C3CCCN(S(=O)(=O)c4ccc(C)cc4)C3)no2)cc1 (stereo not given),?,-12,·,-17,-4
ClCc1csc(-c2ccccc2Cl)n1,16%,5,-4%,5,13
CCNc1ncnc2c1nnn2C,·,·,·,43,·
CC(C)CNC(=O)C1C(=O)Nc2ccccc2C(=O)N1C1CCCCC1 (stereo not given),·,·,·,42,·
O=C(COc1ncnc2ccccc12)c1ccc(Cl)cc1,76%,79*,0%,-15,26*
O=C(Nc1nccs1)c1ccc[nH]c1=O,9%,·,42%,3,25*
CN(c1cnn(-c2ccccc2)c(=O)c1Cl)n1cccc1,44%,56*,41%,?,34*
